# Reference: ChEMBL document CHEMBL4513216, “Probing the Open Global Health Chemical Diversity Library for Multistage-Active Starting Points for Next-Generation Antimalarials” (ACS Infect Dis, 2020)
# About 8,600 (12%) of roughly 69,000 compounds showed an effect of 50% or more. The sample as a whole holds a higher share of strong results than the screen did.
# System: Plasmodium berghei
# Experiment: Screen against P. berghei liver stage (PbLuc), transformed with Luciferase, at 10uM
# Type: functional, HepG2
# Conditions: tested at 10 uM
row,SMILES,INHIBITION [%]
1,O=C(O)CCc1cc2n(n1)CCN(Cc1cnc(N3CCCC3)nc1)C2,7.43
2,Nc1cc(CC2COc3ccccc3C2)ccn1 (stereo unspecified),57.9
3,COC(=O)[C@@H]1C[C@H](NC(=O)Cn2c(=O)cc(C)c3ccccc32)CN1C,-4.4
4,O=C(NCc1ccco1)[C@H]1COC[C@H]2CN(Cc3ccoc3)C[C@H]21,25.2
5,CC(C)n1ccnc1CN1CCCN(C(=O)c2ncccc2O)CC1,32.45
6,Cc1nc2cc(-c3nccn3C)nn2c(N2CCCC(O)C2)c1C (stereo unspecified),6.335
7,CN1CCCC1CNC(=O)CCOc1ccc(Br)cc1 (stereo unspecified),22.983
8,CCCOC1CCCN(C(=O)c2csc(S(N)(=O)=O)c2)C1 (stereo unspecified),0.991
9,Cc1ncsc1CNc1cc(N2CCCC2CO)ncn1 (stereo unspecified),27.4
10,COC1C[C@@H]2CN(C(=O)Cc3ccc(C)s3)C[C@@H]2C1 (stereo partly specified),-34.45
11,COc1cccc(C(O)CN2CCN(C(=O)c3ccsc3)CC2)c1 (stereo unspecified),53.6
12,Fc1cnc(N2CCO[C@H]3CN(CC4CCCCC4)C[C@H]32)nc1,30.3
13,c1ccc(-c2nc(CN3CCc4c(ncn4C4CC4)C3)cs2)cc1,34.1
14,Cc1csc(C2(NCc3ccc(OCC(F)F)cc3)CCCC2)n1,14.5
15,c1ccc2ncc(CC3CNCCOC3)cc2c1 (stereo unspecified),3.48
16,Cc1cc(NC(=O)CNC(C)(C)c2nc(C)c(C)s2)no1,26.6

row,SMILES,INHIBITION [%]
1,CN(CC(=O)Nc1cc(C(C)(C)C)n[nH]1)S(C)(=O)=O,3.63
2,COc1ccc(CN2CCCC2)cc1Oc1ccc2c(c1)CC(CN)O2 (stereo unspecified),-27
3,O=C1CCC(C(=O)N2CCOC(Cc3ccccc3Cl)C2)=NN1 (stereo unspecified),71.1
4,O=C1CSC(c2ccc(Cl)cc2Cl)c2c(n(C3CCOCC3)[nH]c2=O)N1 (stereo unspecified),54.5
5,CO[C@H]1CN(C(=O)OC(C)(C)C)CC1NCc1ccco1 (stereo partly specified),74
6,CS(=O)(=O)c1cncnc1C1CCCNC1 (stereo unspecified),20.4
7,Cc1ccc(C)c(-c2csc(N)c2C#N)c1,64.7
8,NC1(C(=O)NCCC2CN(Cc3ccco3)CCO2)CCCC1 (stereo unspecified),20
9,Cc1cc(C)nc(C2CCN(C(=O)CCn3ncc4ccccc43)C2)n1 (stereo unspecified),9.93
10,CCOCCCNC(=O)c1nc2c(s1)CCCN2c1ccc(C)nn1,35.8
11,Cc1cc(C(=O)N2CCN(c3ccncc3Cl)CC2)n(C)n1,10.3
12,O=C(c1ccco1)N1CCN2C[C@H](Oc3cncnc3)C[C@H]2C1,-5.63
13,Cn1nc(Br)c2c(NCCS(N)(=O)=O)ncnc21,36.4
14,CCN(C)c1ncnc2c1CCN(Cc1ccc(F)cc1)CC2,22.5
15,CCC(CC)c1cc(CNC(=O)N2CCCC(C(=O)NC)C2)on1 (stereo unspecified),64.6
